# Test results from PubChem BioAssay AID1159580 (chemical genetic matrix, 2015).
# “And” between values parts separate entries of the source, which are not always exact repeats. Identical values can stand only once. In all, about 5,500 compounds went through this assay and about 2,000 (36%) were called active. Roughly 18% stayed inconclusive and do not appear here. The list shows a part of the results. Values without a mark were called inactive. No stated cut-off is given here; in the data, active means normalized growth mostly below about 0.91 (no sharp cut-off); inconclusive means no clear call, values can overlap the other calls; inactive means mostly above about 0.92.
# Assay: chemical genetic growth profiling, strain panel (AID 1159580);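 further: tested at 20 µM; growth read once vehicle control cultures reached saturation at 30 °C; 1 = growth at the plate median or of vehicle wells; lower values mean less growth of the strain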
# Details: S. cerevisiae deletion strains, growth OD
smiles,measurement,setting,value
COC(=O)/C=C/C(C)=C/C=C/C(C)=C/C=C/C=C(C)/C=C/C=C(C)/C=C/C(=O)O,normalized growth,"locus YAL013W, strain DEP1, hits give low values",1
same,normalized growth,"locus YAL021C, strain ccr4, hits give low values",1.02
same,normalized growth,"locus YAL026C, strain drs2, hits give low values",1.02
same,normalized growth,"locus YAL030W, strain snc1, hits give low values",1.02
same,normalized growth,"locus YBL061C, strain skt5, hits give low values",1.04
same,normalized growth,"locus YBR009C, strain hhf1, hits give low values",1.02
same,normalized growth,"locus YBR021W, strain FUR4, hits give low values",1.03
same,normalized growth,"locus YBR023C, strain chs3, hits give low values",1.03
same,normalized growth,"locus YBR171W, strain sec66, hits give low values",1.03
same,normalized growth,"locus YBR229C, strain ROT2, hits give low values",1.02
same,normalized growth,"locus YBR231C, strain swc5, hits give low values",1.02
same,normalized growth,"locus YBR279W, strain paf1, hits give low values",0.988
same,normalized growth,"locus YCL011C, strain gbp2, hits give low values",1.02
same,normalized growth,"locus YCL016C, strain dcc1, hits give low values",1.02
same,normalized growth,"locus YCL029C, strain bik1, hits give low values",1.01
same,normalized growth,"locus YCL061C, strain MRC1, hits give low values",1.02
same,normalized growth,"locus YCL069W, strain vba3, hits give low values",1.02
same,normalized growth,"locus YCR088W, strain abp1, hits give low values",1.02
same,normalized growth,"locus YDL005C, strain med2, hits give low values",1.01
same,normalized growth,"locus YDL035C, strain GPR1, hits give low values",1.02
same,normalized growth,"locus YDL040C, strain nat1, hits give low values",1.01
same,normalized growth,"locus YDL074C, strain BRE1, hits give low values",1
same,normalized growth,"locus YDL101C, strain DUN1, hits give low values",1.02
same,normalized growth,"locus YDL134C, strain PPH21, hits give low values",1.04
same,normalized growth,"locus YDL185W, strain tfp1, hits give low values",1.02
same,normalized growth,"locus YDL192W, strain arf1, hits give low values",1.01
same,normalized growth,"locus YDR001C, strain nth1, hits give low values",1.03
same,normalized growth,"locus YDR069C, strain doa4, hits give low values",1.04
same,normalized growth,"locus YDR101C, strain arx1, hits give low values",0.997
same,normalized growth,"locus YDR137W, strain rgp1, hits give low values",1.05
same,normalized growth,"locus YDR150W, strain NUM1, hits give low values",1.02
same,normalized growth,"locus YDR159W, strain sac3, hits give low values",1.05
same,normalized growth,"locus YDR162C, strain NBP2, hits give low values",1.03
same,normalized growth,"locus YDR195W, strain ref2",0.993
same,normalized growth,"locus YDR297W, strain sur2, hits give low values",1.03
same,normalized growth,"locus YDR318W, strain mcm21, hits give low values",1
same,normalized growth,"locus YDR334W, strain swr1, hits give low values",1.02
same,normalized growth,"locus YDR335W, strain msn5, hits give low values",1.02
same,normalized growth,"locus YDR388W, hits give low values",0.998
same,normalized growth,"locus YDR392W, strain spt3, hits give low values",1.03
same,normalized growth,"locus YDR502C, strain sam2, hits give low values",1.01
same,normalized growth,"locus YEL003W, strain gim4, hits give low values",1.02
same,normalized growth,"locus YEL037C, strain rad23, hits give low values",1.02
same,normalized growth,"locus YEL061C, strain CIN8 (second series), hits give low values",1.01
same,normalized growth,"locus YEL061C, strain CIN8, hits give low values",1.01
same,normalized growth,"locus YER015W, strain faa2, hits give low values",1.02
same,normalized growth,"locus YER016W, strain bim1, hits give low values",1.01
same,normalized growth,"locus YER110C, hits give low values",0.989
same,normalized growth,"locus YER111C, strain swi4, hits give low values",1.02
same,normalized growth,"locus YER155C, strain BEM2 (second series), hits give low values",1.03
same,normalized growth,"locus YER155C, strain BEM2, hits give low values",0.994
same,normalized growth,"locus YER167W, strain BCK2, hits give low values",1.01
same,normalized growth,"locus YFR010W, strain ubp6, hits give low values",1.02
same,normalized growth,"locus YGL078C, strain dbp3, hits give low values",0.993
same,normalized growth,"locus YGL086W, strain mad1, hits give low values",0.986
same,normalized growth,"locus YGL167C, strain pmr1, hits give low values",1.03
same,normalized growth,"locus YGL173C, strain kem1, hits give low values",1.02
same,normalized growth,"locus YGL227W, strain vid30, hits give low values",1.03
same,normalized growth,"locus YGL240W, strain doc1, hits give low values",1.02
same,normalized growth,"locus YGL248W, strain PDE1, hits give low values",1.02
same,normalized growth,"locus YGL253W, strain hxk2, hits give low values",1.02
same,normalized growth,"locus YGR078C, strain PAC10, hits give low values",1.03
same,normalized growth,"locus YGR135W, strain pre9, hits give low values",1
same,normalized growth,"locus YGR252W, strain gcn5, hits give low values",0.983
same,normalized growth,"locus YHR013C, strain ard1, hits give low values",1.01
same,normalized growth,"locus YHR027C, strain rpn1, hits give low values",1.03
same,normalized growth,"locus YHR030C, strain SLT2, hits give low values",1.02 and 0.885
same,normalized growth,"locus YHR079C, strain IRE1 (second series), hits give low values",0.986
same,normalized growth,"locus YHR079C, strain IRE1, hits give low values",0.897
same,normalized growth,"locus YHR094C, strain hxt1, hits give low values",0.994
same,normalized growth,"locus YHR129C, strain ARP1, hits give low values",1.01
same,normalized growth,"locus YHR142W, strain chs7, hits give low values",1.03
same,normalized growth,"locus YHR200W, strain rpn10, hits give low values",1.01
same,normalized growth,"locus YIL066C, strain RNR3, hits give low values",1.03
same,normalized growth,"locus YIL073C, strain SPO22, hits give low values",1.01
same,normalized growth,"locus YIL125W, strain kgd1, hits give low values",0.997
same,normalized growth,"locus YIR030C, strain dcg1, hits give low values",0.995
same,normalized growth,"locus YJL092W, strain hpr5, hits give low values",1.03
same,normalized growth,"locus YJL095W, strain BCK1 (second series), hits give low values",1.02
same,normalized growth,"locus YJL095W, strain BCK1, hits give low values",1.04 and 0.924
same,normalized growth,"locus YJL115W, strain asf1, hits give low values",1.01
same,normalized growth,"locus YJL129C, strain trk1, hits give low values",1.02
same,normalized growth,"locus YJL134W, strain LCB3, hits give low values",1.01
same,normalized growth,"locus YJL154C, strain vps35, hits give low values",1.01
same,normalized growth,"locus YJL164C, strain tpk1, hits give low values",1.03
same,normalized growth,"locus YJL166W, strain qcr8, hits give low values",1.03
same,normalized growth,"locus YJL168C, strain set2, hits give low values",0.994
same,normalized growth,"locus YJL187C, strain SWE1 (second series), hits give low values",1.03
same,normalized growth,"locus YJL187C, strain SWE1, hits give low values",1.02
same,normalized growth,"locus YJR043C, strain POL32, hits give low values",1.03
same,normalized growth,"locus YJR066W, strain TOR1, hits give low values",0.898
same,normalized growth,"locus YJR075W, strain HOC1, hits give low values",1.04
same,normalized growth,"locus YKL009W, strain mrt4, hits give low values",0.996
same,normalized growth,"locus YKL068W, hits give low values",1.01
same,normalized growth,"locus YKL085W, strain MDH1 (second series), hits give low values",0.989
same,normalized growth,"locus YKL085W, strain MDH1, hits give low values",0.989
same,normalized growth,"locus YKL160W, strain elf1, hits give low values",1.02
same,normalized growth,"locus YKL190W, strain CNB1, hits give low values",1.01
same,normalized growth,"locus YKR001C, strain vps1, hits give low values",1.01
same,normalized growth,"locus YKR026C, strain gcn3, hits give low values",1.02
same,normalized growth,"locus YKR091W, strain srl3, hits give low values",1.02
same,normalized growth,"locus YLL001W, strain dnm1, hits give low values",1.02
same,normalized growth,"locus YLL026W, hits give low values",1.02
same,normalized growth,"locus YLL041C, strain sdh2, hits give low values",1.02
same,normalized growth,"locus YLR027C, strain aat2, hits give low values",1.02
same,normalized growth,"locus YLR039C, strain RIC1, hits give low values",1.08
same,normalized growth,"locus YLR058C, strain SHM2, hits give low values",1.01
same,normalized growth,"locus YLR102C, strain apc9, hits give low values",0.988
same,normalized growth,"locus YLR113W, strain HOG1, hits give low values",0.844 (active)
same,normalized growth,"locus YLR221C, strain rsa3, hits give low values",1.02
same,normalized growth,"locus YLR258W, strain gsy2, hits give low values",1.02
same,normalized growth,"locus YLR262C, strain YPT6 (second series), hits give low values",1.06
same,normalized growth,"locus YLR262C, strain YPT6, hits give low values",1.04
same,normalized growth,"locus YLR268W, strain sec22, hits give low values",1.02
same,normalized growth,"locus YLR320W, strain mms22, hits give low values",1.04
same,normalized growth,"locus YLR330W, strain CHS5, hits give low values",1.02
same,normalized growth,"locus YLR342W, strain FKS1 (second series), hits give low values",1.01
same,normalized growth,"locus YLR342W, strain FKS1, hits give low values",1.03
same,normalized growth,"locus YLR357W, strain rsc2, hits give low values",1.02
same,normalized growth,"locus YLR370C, strain arc18, hits give low values",1.02
same,normalized growth,"locus YLR371W, strain rom2, hits give low values",0.988
same,normalized growth,"locus YLR384C, strain iki3, hits give low values",1.02
same,normalized growth,"locus YLR418C, strain cdc73, hits give low values",1.01
same,normalized growth,"locus YML016C, strain PPZ1, hits give low values",1.02
same,normalized growth,"locus YML032C, strain rad52, hits give low values",0.982
same,normalized growth,"locus YML120C, strain ndi1, hits give low values",1.02
same,normalized growth,"locus YML124C, strain tub3, hits give low values",0.996
same,normalized growth,"locus YMR058W, strain fet3, hits give low values",1.03
same,normalized growth,"locus YMR078C, strain ctf18, hits give low values",0.993
same,normalized growth,"locus YMR125W, strain sto1, hits give low values",1.01
same,normalized growth,"locus YMR129W, hits give low values",1.02
same,normalized growth,"locus YMR205C, strain PFK2, hits give low values",1.03
same,normalized growth,"locus YMR223W, strain ubp8, hits give low values",1.01
same,normalized growth,"locus YMR231W, strain pep5, hits give low values",1.01
same,normalized growth,"locus YMR263W, strain SAP30, hits give low values",1.02
same,normalized growth,"locus YMR307W, strain GAS1, hits give low values",1.04
same,normalized growth,"locus YNL067W, strain RPL9B, hits give low values",1.02
same,normalized growth,"locus YNL071W, strain lat1, hits give low values",1.02
same,normalized growth,"locus YNL128W, strain TEP1, hits give low values",1.01
same,normalized growth,"locus YNL183C, strain NPR1, hits give low values",0.908
same,normalized growth,"locus YNL209W, strain ssb2, hits give low values",1.02
same,normalized growth,"locus YNL233W, strain BNI4, hits give low values",1.03
same,normalized growth,"locus YNL248C, strain rpa49, hits give low values",1.01
same,normalized growth,"locus YNL250W, strain rad50, hits give low values",0.986
same,normalized growth,"locus YNL271C, strain bni1, hits give low values",0.998
same,normalized growth,"locus YNL298W, strain CLA4, hits give low values",0.991
same,normalized growth,"locus YNL307C, strain MCK1, hits give low values",1
same,normalized growth,"locus YNL322C, strain KRE1 (second series), hits give low values",1.02
same,normalized growth,"locus YNL322C, strain KRE1, hits give low values",1.01
same,normalized growth,"locus YNR049C, strain mso1, hits give low values",1.02
same,normalized growth,"locus YNR052C, strain pop2, hits give low values",0.998
same,normalized growth,"locus YOL006C, strain TOP1, hits give low values",1.11
same,normalized growth,"locus YOL012C, strain htz1",1.19
same,normalized growth,"locus YOL147C, strain pex11, hits give low values",0.996
same,normalized growth,"locus YOR001W, strain rrp6, hits give low values",1.02
same,normalized growth,"locus YOR061W, strain CKA2, hits give low values",1.02
same,normalized growth,"locus YOR069W, strain VPS5, hits give low values",1.01
same,normalized growth,"locus YOR070C, strain gyp1, hits give low values",1.02
same,normalized growth,"locus YOR080W, strain dia2, hits give low values",1.02
same,normalized growth,"locus YOR083W, strain WHI5, hits give low values",1.01
same,normalized growth,"locus YOR106W, strain vam3, hits give low values",1.02
same,normalized growth,"locus YOR136W, strain idh2, hits give low values",1
same,normalized growth,"locus YOR144C, strain elg1, hits give low values",1
same,normalized growth,"locus YOR184W, strain ser1, hits give low values",1.01
same,normalized growth,"locus YOR231W, strain MKK1, hits give low values",0.901
same,normalized growth,"locus YOR265W, strain rbl2, hits give low values",1.02
same,normalized growth,"locus YOR270C, strain vph1, hits give low values",0.954
same,normalized growth,"locus YOR290C, strain snf2, hits give low values",1.02
same,normalized growth,"locus YOR316C, strain cot1, hits give low values",0.989
same,normalized growth,"locus YPL051W, strain arl3, hits give low values",1.02
same,normalized growth,"locus YPL078C, strain atp4, hits give low values",1.02
same,normalized growth,"locus YPL106C, strain sse1, hits give low values",1.05
same,normalized growth,"locus YPL240C, strain hsp82, hits give low values",1.03
same,normalized growth,"locus YPL256C, strain CLN2, hits give low values",0.894
same,normalized growth,"locus YPR119W, strain clb2, hits give low values",1
same,normalized growth,"locus YPR141C, strain kar3, hits give low values",0.995
same,normalized growth,"locus YPR163C, strain tif3, hits give low values",1
same,normalized growth,"locus YPR167C, strain met16, hits give low values",0.996
same,normalized growth,"strain wtn01, hits give low values",1.01
